# Measured values from ChEMBL document CHEMBL3988442, “University of Dundee, Small-Polar-MMV Screening Library” (2021).
# For some of these results: Entries with a potency or affinity are not part of this list.
# What was measured:
# Design in all cases: scale not given: direction of the effect not stated beside the values
# [1] = target: Protein translocase subunit SecA (Escherichia coli (strain K12)) (UniProt P10408); test: Assay to Identify E. coli SecA ATPase Inhibitors; assay type: functional; settings: 30 µM
# [2] = target: T1, Ubiquitin-activating enzyme e1, putative (Leishmania donovani (strain BPK282A1)) (UniProt E9BSI1); test: Leishmania donovani Ubiquitin Activating Enzyme (LdE1); assay type: functional; settings: 30 µM
# T1 sequence (whole entry): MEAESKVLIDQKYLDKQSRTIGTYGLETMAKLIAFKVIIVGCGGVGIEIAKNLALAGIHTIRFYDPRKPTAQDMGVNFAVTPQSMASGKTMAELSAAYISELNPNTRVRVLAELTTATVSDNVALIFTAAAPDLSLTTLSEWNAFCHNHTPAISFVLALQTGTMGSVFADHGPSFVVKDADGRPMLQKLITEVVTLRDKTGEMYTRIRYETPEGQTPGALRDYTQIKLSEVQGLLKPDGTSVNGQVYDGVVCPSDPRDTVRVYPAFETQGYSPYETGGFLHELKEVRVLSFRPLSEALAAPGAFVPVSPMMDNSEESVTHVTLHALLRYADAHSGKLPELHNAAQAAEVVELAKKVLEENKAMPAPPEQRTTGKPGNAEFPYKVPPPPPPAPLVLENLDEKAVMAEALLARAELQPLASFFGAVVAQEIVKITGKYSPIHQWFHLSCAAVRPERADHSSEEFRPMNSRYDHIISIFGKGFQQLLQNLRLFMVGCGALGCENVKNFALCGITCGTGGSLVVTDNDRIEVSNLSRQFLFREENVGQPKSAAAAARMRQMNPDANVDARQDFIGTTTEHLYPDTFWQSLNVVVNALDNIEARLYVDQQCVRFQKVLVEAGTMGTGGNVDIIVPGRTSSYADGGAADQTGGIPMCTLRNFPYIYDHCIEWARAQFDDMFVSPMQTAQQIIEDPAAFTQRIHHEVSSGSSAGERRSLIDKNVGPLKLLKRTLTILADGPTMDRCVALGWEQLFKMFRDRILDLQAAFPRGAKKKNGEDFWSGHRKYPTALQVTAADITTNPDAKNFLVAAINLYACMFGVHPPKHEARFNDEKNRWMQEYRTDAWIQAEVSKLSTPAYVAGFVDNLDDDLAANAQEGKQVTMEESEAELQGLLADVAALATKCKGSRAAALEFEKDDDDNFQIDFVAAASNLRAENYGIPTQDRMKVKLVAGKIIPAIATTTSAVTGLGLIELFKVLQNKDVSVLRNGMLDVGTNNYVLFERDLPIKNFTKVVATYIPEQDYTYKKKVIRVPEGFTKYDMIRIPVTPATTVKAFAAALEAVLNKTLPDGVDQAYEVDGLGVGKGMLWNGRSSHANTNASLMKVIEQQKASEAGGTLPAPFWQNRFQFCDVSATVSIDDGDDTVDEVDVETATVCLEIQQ
# [3] = target: AMP-activated protein kinase, AMPK (Homo sapiens) (UniProt P54646+O43741+P54619+Q9UGJ0+Q9Y478+Q13131+Q9UGI9); test: AMP-dependent Kinase enzyme assay. An in vitro enzyme assay that detects ADP turnover that is directly proportional to AMPK activity. This uses naive AMPK that is activated during the assay with MK-8722; assay type: functional; settings: 30 µM
# [4] = target: Sialic acid-binding Ig-like lectin 9 (Homo sapiens) (UniProt Q9Y336); test: Hs-Siglec9 ALPHAscreen SOP 20170721; settings: 10 µM
# [5] = system: Trypanosoma cruzi; test: Trypanosoma cruzi phosphomannomutase and mannose-1-phosphate guanylyltransferase assay; assay type: functional; settings: 10 µM
# [6] = target: T2, Arginase-2, mitochondrial (Homo sapiens) (UniProt P78540); test: in vitro enzyme assay to detect the production of urea directly proportional to the activity of Arginase II; assay type: functional; settings: 33.3 µM; further: in the data most compounds retested in dose-response had high values
# T2 sequence (whole entry): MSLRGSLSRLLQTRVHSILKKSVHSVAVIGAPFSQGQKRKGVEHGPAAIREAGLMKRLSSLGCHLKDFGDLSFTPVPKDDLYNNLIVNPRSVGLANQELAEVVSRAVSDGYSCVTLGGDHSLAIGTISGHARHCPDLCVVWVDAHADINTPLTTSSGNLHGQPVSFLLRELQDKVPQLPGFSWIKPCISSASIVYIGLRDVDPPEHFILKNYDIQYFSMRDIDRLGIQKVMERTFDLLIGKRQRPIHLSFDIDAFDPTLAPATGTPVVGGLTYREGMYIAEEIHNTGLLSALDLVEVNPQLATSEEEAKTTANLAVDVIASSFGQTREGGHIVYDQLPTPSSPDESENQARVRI
# [7] = target: T3, Proteasome subunit beta (Trypanosoma cruzi) (UniProt O96673); test: Trypanosoma cruzi proteasome chymotrypsin-like activity (TcProtChymo) assay.; further: in the data most compounds retested in dose-response had high values; assay type: functional; settings: 9.37 µM
# T3 sequence (whole entry): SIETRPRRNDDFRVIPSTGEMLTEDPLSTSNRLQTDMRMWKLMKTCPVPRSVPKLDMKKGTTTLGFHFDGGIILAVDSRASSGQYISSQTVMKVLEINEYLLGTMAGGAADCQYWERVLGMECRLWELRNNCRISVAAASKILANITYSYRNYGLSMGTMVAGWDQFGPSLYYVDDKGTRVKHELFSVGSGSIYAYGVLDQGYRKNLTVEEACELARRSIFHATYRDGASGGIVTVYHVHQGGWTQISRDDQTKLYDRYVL
# [8] = organism: Homo sapiens; test: To identify inhibition of the IFN signalling (Jak-Stat) pathway via expression of an eGFP reporter gene under the control of an IFN-stimulated response element (ISRE) containing MxA promoter.; assay type: functional; settings: 30 µM
# [9] = target: T4, Tyrosyl-tRNA synthetase, putative (Trypanosoma cruzi (strain CL Brener)) (UniProt Q4DSP6); test: Trypanosoma cruzi tyrosyl tRNA synthetase (TcYRS) _High Tyrosine SOP; assay type: functional; settings: 30 µM; further: in the data most compounds retested in dose-response had high values
# T4 sequence (whole entry): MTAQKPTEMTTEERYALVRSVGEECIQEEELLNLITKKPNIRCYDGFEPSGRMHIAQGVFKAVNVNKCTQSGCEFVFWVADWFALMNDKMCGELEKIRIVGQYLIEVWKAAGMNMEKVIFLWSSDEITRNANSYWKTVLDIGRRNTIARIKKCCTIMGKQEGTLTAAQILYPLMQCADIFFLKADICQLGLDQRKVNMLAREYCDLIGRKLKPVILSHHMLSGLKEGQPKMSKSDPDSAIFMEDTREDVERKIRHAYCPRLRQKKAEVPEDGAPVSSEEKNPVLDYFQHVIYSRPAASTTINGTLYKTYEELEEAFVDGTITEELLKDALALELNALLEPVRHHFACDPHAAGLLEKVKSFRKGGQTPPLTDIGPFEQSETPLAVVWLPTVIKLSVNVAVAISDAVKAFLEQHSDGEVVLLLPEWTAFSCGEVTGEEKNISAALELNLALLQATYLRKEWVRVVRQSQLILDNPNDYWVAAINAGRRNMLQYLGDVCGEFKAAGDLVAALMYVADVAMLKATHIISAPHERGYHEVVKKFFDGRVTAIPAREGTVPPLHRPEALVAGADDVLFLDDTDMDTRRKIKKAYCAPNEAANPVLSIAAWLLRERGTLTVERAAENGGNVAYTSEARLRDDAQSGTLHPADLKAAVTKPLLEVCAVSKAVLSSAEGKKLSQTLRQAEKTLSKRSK
# [10] = target: T4, Tyrosyl-tRNA synthetase, putative (Trypanosoma cruzi (strain CL Brener)); test: Trypanosoma cruzi tyrosyl tRNA synthetase (TcYRS) SOP; assay type: functional; settings: 30 µM
# [11] = target: Chromo domain-containing protein 1 (Saccharomyces cerevisiae (strain ATCC 204508 / S288c) (Baker's yeast)) (UniProt P32657); test: ScCHD-1 Enzyme Inhibition Assay; assay type: functional; settings: 30 µM; further: in the data most compounds retested in dose-response had high values
# Sequence of Chromo domain-containing protein 1 (Saccharomyces cerevisiae (strain ATCC 204508 / S288c) (Baker's yeast)) (P32657 whole entry, the tested form may be a part): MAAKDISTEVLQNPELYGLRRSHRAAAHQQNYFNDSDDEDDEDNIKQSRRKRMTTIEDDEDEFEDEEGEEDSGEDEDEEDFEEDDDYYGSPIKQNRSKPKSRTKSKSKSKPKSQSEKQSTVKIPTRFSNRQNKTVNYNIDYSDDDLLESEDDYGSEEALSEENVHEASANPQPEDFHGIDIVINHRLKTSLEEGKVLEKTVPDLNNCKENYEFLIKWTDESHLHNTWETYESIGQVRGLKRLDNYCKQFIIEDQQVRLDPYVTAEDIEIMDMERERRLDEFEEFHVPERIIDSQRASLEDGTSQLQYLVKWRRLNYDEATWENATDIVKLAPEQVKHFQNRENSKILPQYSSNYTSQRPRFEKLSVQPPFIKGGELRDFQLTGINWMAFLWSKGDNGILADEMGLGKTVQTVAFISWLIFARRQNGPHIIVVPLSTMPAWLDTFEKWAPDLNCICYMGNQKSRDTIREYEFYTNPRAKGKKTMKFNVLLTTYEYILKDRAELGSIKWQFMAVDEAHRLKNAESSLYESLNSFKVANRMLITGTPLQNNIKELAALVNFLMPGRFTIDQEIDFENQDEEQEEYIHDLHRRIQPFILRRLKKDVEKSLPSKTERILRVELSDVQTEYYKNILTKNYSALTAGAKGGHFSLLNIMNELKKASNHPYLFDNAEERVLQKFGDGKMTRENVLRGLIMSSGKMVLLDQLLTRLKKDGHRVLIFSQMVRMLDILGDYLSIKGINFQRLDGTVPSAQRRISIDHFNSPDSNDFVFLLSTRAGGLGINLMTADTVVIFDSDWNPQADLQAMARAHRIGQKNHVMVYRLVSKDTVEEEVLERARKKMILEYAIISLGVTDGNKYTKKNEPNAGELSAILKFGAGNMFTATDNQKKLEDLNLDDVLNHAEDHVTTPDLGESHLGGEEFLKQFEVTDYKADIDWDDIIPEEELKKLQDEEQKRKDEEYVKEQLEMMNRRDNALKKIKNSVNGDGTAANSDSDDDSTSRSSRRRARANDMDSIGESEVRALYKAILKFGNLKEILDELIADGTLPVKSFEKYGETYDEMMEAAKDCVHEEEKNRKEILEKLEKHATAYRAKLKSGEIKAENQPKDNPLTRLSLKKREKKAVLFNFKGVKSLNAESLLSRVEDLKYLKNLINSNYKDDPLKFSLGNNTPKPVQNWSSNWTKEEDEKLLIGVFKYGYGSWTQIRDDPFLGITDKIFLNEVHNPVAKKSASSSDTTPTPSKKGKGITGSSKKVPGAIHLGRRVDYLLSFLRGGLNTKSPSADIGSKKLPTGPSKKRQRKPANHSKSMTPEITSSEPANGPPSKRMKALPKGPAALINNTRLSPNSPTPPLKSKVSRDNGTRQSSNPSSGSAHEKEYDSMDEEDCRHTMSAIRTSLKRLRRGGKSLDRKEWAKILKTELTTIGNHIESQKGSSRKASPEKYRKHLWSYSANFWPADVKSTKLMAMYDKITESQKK
# Sequence of Sialic acid-binding Ig-like lectin 9 (Homo sapiens) (Q9Y336 whole entry): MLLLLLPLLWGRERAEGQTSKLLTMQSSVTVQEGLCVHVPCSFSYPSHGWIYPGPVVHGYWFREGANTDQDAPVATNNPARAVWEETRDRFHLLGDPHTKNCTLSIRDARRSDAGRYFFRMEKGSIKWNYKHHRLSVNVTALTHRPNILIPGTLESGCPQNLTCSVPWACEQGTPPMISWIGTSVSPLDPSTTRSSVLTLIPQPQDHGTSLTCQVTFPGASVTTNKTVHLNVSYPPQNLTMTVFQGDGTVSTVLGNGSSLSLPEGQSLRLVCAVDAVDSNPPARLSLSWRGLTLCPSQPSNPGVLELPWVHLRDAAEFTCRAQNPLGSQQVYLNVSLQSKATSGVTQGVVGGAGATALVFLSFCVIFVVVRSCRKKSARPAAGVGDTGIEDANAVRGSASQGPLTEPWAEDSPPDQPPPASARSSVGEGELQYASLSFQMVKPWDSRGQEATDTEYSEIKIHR
# Sequence of Protein translocase subunit SecA (Escherichia coli (strain K12)) (P10408 whole entry): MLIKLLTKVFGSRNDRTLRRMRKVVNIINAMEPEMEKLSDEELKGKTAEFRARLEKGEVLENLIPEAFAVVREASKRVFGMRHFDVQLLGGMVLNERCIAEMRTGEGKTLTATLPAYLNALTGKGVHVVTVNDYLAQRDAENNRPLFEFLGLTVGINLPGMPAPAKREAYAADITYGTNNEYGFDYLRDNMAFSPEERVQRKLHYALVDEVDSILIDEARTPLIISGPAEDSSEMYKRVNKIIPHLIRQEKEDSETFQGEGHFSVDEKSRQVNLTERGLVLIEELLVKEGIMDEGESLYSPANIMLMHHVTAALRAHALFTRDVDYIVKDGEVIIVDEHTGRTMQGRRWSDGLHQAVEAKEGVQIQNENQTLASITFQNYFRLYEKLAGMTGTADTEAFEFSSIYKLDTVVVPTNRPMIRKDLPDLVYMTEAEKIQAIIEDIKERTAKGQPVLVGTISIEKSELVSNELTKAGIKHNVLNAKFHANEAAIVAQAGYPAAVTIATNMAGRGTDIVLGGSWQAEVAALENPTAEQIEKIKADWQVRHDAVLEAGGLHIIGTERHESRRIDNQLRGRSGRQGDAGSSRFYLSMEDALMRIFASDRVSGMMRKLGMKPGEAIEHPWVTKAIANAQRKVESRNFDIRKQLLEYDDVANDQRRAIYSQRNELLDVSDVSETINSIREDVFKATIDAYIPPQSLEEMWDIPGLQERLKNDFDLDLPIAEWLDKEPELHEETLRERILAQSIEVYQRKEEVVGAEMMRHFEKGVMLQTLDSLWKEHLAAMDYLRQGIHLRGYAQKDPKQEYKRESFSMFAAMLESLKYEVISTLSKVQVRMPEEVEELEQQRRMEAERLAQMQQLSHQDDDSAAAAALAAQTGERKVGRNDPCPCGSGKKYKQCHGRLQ
SMILES,Percent Effect [1],Percent Effect [2],Percent Effect [3],Percent Effect [4],Percent Effect [5],Percent Effect [6],Percent Effect [7],Percent Effect [8],Percent Effect [9],Percent Effect [10],Percent Effect [11]
Cc1ccoc1C(=O)N1C[C@H]2CCC[C@@]2(COCc2ccncc2)C1,-1.22%,18.2%,-2.61%,3.02%,2.66%,-3.23%,-2.44%,1.6%,5.29%,11.5%,-4.37%
O=C(c1cccc(CN2CCCC2)c1)N1CCCC(n2cncn2)C1 (stereo not given),-4.8%,21.6%,-12.1%,-3.07%,-0.849%,-10%,16.2%,23.3%,6.4%,16.1%,-2.99%
CC(C)c1csc(C2CCCN(C(=O)c3ccc(=O)n(C)n3)C2)n1 (stereo not given),-2.9%,13.5%,-11.4%,-0.23%,-1.86%,1.74%,7.3%,26%,4.3%,11.1%,-5.6%
CCOC(=O)[C@]12CCCN(Cc3ccco3)C[C@H]1CN(CCN(C)C)C2,-2.71%,7.79%,3.96%,8.64%,-0.888%,-0.645%,14.4%,2.34%,1.06%,8.97%,-6.8%
Cc1ccc(-c2ncc(C(=O)NCCS(N)(=O)=O)s2)c(C)c1,-7.16%,5.41%,-2.36%,0.84%,-5%,-3.61%,9.55%,21.4%,0.493%,-1.24%,-4.18%
O=C(NCCc1ccccn1)C1=NN(c2ccccc2)C(=O)CN1,0.741%,15.2%,0.826%,-11.6%,-9.16%,6.08%,4.83%,11.7%,2.46%,13.9%,-1.69%
N#Cc1ccc(C(=O)NCCCNc2ccc(C(F)(F)F)cn2)cc1,-0.682%,13.2%,3.77%,-0.309%,-7.52%,-0.766%,9.02%,35.5%,7.35%,17.1%,-10.9%
CC(C)(C)c1n[nH]c(C2CN(C(=O)c3cc(C4CC4)on3)CCO2)n1 (stereo not given),-2.82%,7.89%,1.22%,-5.79%,5.55%,-8.28%,-4.7%,0.97%,1.06%,5.2%,-10.8%
CCC(O)CN1CCN(C(=O)c2ccnc(N(C)C)c2)CC1 (stereo not given),-1.16%,5.41%,-5.16%,13%,6.37%,14.3%,4.83%,-0.0962%,1.59%,12.2%,-4.75%
CCOCC(=O)N1C[C@@H]2COC[C@H](c3nc(C)no3)[C@@H]2C1,-1.23%,-5.41%,5.84%,-1.1%,0.586%,2.5%,9.21%,1.97%,-15.8%,-1.22%,-2.33%
CCN(CC)c1ccc(-c2nc(-c3cccc(OC)c3OC)no2)cn1,-3.58%,8%,-0.0158%,12.2%,6.52%,17.2%,0.349%,10.7%,1.64%,-8.64%,-2.98%
CNC(=O)C1CCN(C(=O)c2ccn(-c3ccc(F)cc3)n2)CC1,-3.93%,16.2%,1.73%,1.5%,-1.21%,2.77%,7.54%,8.4%,10.9%,23.2%,-0.908%
COCC(O)CNC(=O)c1coc(COc2ccc3sc(C)nc3c2)n1 (stereo not given),-0.0441%,5.48%,3.03%,0.244%,-7.25%,5.46%,14.7%,44.1%,5.38%,15%,-1.23%
COc1ccnc(N2CCN(C(=O)c3cnn(C)c3C3CC3)CC2)n1,-5.79%,10.8%,-3.14%,28.6%,3.81%,0.744%,6.61%,-9.54%,4.3%,16.1%,-13.1%
O=C1CN(Cc2nnc(-c3ccc(Br)o3)o2)CCN1,-0.248%,4.17%,-1.21%,-1.55%,0.486%,1.32%,21.2%,-4.7%,7.37%,0%,-3.99%
Cc1n[nH]cc1C(=O)N1CCCC(n2nnc3cc(F)ccc32)C1 (stereo not given),-5.29%,5.33%,7.57%,-0.922%,6.5%,-3.5%,11.7%,5.51%,5.32%,11.5%,-7.34%
Cc1cc(C)n(CC2CCCN2C(=O)c2cc[nH]n2)n1 (stereo not given),-7.68%,16.5%,-4.09%,-3.12%,0.923%,0.215%,8.58%,-2.4%,7.29%,17.7%,-34.4%
Cc1nc(CN2C(=O)C[C@H]3[C@H]2CCN3C2CCOCC2)cs1,-2.26%,11%,-0.758%,4.06%,0.595%,-2%,8.3%,-4.37%,3.12%,11.1%,-3.21%
Cc1nn(C)c(C)c1C1CCCN1C(=O)CCCn1cccn1 (stereo not given),0.0877%,0%,3.67%,-4.76%,-6.07%,10.1%,-2.45%,9.1%,0.493%,-6.17%,1.61%
CS(=O)(=O)NCc1nnc2n1CCN(CC1CC1)C2,-5.86%,8.11%,5.91%,-4.89%,-0.293%,-2.23%,18.6%,-21.1%,5.41%,12.8%,-2.16%
